The list is not random: actives were taken first. Their share in the collection is about 9%.
IMPase inh – membrane-permeable compound that blocks inositol monophosphatase | inhibition (IP1 accumulation), % at 46.1 µM | P97697 | CHO-M1 cells, IP1 accumulation, HTRF TR-FRET ratio | 120,000 tested, under 10 active; active means well fitted curve in the direction sought with a large enough effect in the signal ratio, not every such curve was filed as active; inconclusive means small, poorly fitted or top-dose-only effect, or a change in a side signal; inactive means no such curve, though single readings can be large or run the other way; the % refers to the signal ratio;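 further: cells stimulated with carbachol in lithium chloride buffer; plate controls were DMSO basal wells for no effect and reference inhibitor wells for full effect; higher means more IMPase inhibition seen as more IP1 and lower FRET ratio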
Target sequence (P97697 whole entry, looked up): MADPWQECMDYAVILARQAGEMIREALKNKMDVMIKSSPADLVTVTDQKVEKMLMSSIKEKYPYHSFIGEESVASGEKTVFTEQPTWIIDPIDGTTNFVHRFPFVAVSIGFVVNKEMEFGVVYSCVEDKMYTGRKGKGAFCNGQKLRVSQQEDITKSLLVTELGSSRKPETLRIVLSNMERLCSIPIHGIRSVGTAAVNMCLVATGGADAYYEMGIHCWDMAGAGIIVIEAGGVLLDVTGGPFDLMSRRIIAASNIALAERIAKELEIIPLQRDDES
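Elevated IP1 in lysates lowers TR-FRET signal (665/620 ratio and 620 channel reported). Cells were CHO-M1, given carbachol (50 uM as added) plus 50mM LiCl, pH 7.4, 30 min, 37C; compounds titrated up to 46 uM; AC50 by Hill equation.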
ALDH1A1 block – ALDH1A1 (human) enzyme inhibition. Purified ALDH1A1, NADH fluorescence, propionaldehyde substrate. P00352. 220,000 tested, 7.3% active. Potency, µM (top dose mostly 75.3 µM), inactives show at the highest dose activity, negative = inhibition, most hits filed as inhibitors;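 further: potency means the concentration at half of the fitted maximal effect; plate controls were no enzyme wells and a reference inhibitor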
HPGD block – blocks human HPGD enzyme activity. P15428. purified HPGD, NADH fluorescence kinetic, PGE2 substrate. Potency, µM, without a hit: at the top dose activity change, negative = inhibition, hits mostly inhibitors. 150,000 tested, 4.3% active; further: potency means the concentration at half of the fitted maximal effect
Target sequence (P15428 whole entry, looked up): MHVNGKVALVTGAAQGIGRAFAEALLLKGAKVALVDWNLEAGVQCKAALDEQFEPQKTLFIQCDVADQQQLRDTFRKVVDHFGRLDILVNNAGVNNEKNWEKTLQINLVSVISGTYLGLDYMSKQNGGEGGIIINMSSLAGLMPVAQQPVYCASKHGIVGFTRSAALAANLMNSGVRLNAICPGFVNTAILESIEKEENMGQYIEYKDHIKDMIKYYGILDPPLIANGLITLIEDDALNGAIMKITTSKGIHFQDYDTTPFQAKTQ
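NADH formation kinetics: reaction with 30 uM PGE2 and 1 mM NAD+ (final), 20 nM enzyme, Tris-HCl pH 8 with Tween 20, after 15 min compound preincubation at room temperature. Fluorescence change, last versus first of five reads.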
An asterisk follows results filed as active; ? = inconclusive; · = no result given; ! = not confirmed by another sample; [ ] = dose if it differs, or a comment. Unless noted, the call rests on the fitted dose curve; in most records, active means well fitted inhibition curve with a large enough effect (not every such curve was filed as active); inconclusive means small, poorly fitted or top-dose-only effect, or another doubt; inactive means no such curve, though single readings can be large or run the other way. Unless noted, on the % scale 0 is the no-effect control and ±100 the full control effect.

SMILES | IMPase inh | ALDH1A1 block | HPGD block
CCNC(=S)N1CCN(C(c2ccccc2)c2ccccc2)CC1 | -3[1.84 µM] | 3.2µM* | -13%
CCN(CC)S(=O)(=O)c1ccc2oc(C(=O)NCC3COc4ccccc4O3)c(C)c2c1 (stereo unspecified) | 12 | 14µM* | -24%
Cc1cc(C)cc(NC(=O)c2ncn(-c3ccccc3)n2)c1 | 0 | · | ·
O[C@@H](c1cc(C(F)(F)F)nc2c(Cl)cc(Cl)cc12)C1CCCCN1 (stereo partly specified) | · | 2%[13.5 µM] | -8%
Cc1ccc(C(=O)c2ccccc2C(=O)OCC(=O)NCC2CCCO2)cc1 (stereo unspecified) | · | 5% | ·
C=CCc1ccc(OCC(O)COCC)c(OC)c1 (stereo unspecified) | -8 | 28µM* | 0%
COc1ccc(C2Nc3ccccc3-c3nnc(SC)nc3O2)cc1C (stereo unspecified) | 1 | · | ·
NNC(=S)Nc1ccccc1Cl | · | 28µM* | ·
Cc1cc(C=C2C(=O)c3ccccc3C2=O)c(C)n1C | 17 | ? | -15%
COc1ccccc1N1CCN(CCCCN2C(=O)c3ccccc3C2=O)CC1 | 0 | 13µM* | -25%
COc1ccc(OC)c(NC(=O)C2COc3ccccc3O2)c1 (stereo unspecified) | -2 | ? | -14%
Cc1onc(-c2c(F)cccc2Cl)c1C(=O)NNC(=O)C1CCN(Cc2cccc(F)c2)CC1 | · | 2% | ·
CC(=O)c1cccc(NC(=O)COC(=O)c2cccc(N3C(=O)c4ccccc4C3=O)c2)c1 | · | 14µM* | -12%
O=C1CC(C(=O)N2CCC(N3CCC(C(=O)NC4CC4)CC3)CC2)c2ccccc21 (stereo unspecified) | · | -1% | ·
COc1cc2c(cc1NC(=O)CN1CCN(S(=O)(=O)c3ccc(C)cc3)CC1)oc1ccccc12 | ? | 7% | ?
COC(=O)N1CCC2(CCCN(C(=O)Nc3ccc(OC)cc3)C2)CC1 | · | 3% | 1%
COCC(O)CSc1c([N+](=O)[O-])nc(C)n1Cc1ccc(OC)c([N+](=O)[O-])c1 (stereo unspecified) | -1 | 25µM* | -4%
COc1cc(/C=C2\SC(=O)N(Cc3ccc(F)cc3)C2=O)cc([N+](=O)[O-])c1O | · | 0.71µM* | ·
CCOc1ccc(N(CC(=O)Nc2cccc(N(C)S(C)(=O)=O)c2)S(=O)(=O)c2ccccc2)cc1 | · | -6% | -10%
COc1ccc(-n2c(SCC(=O)Nc3cc(C(=O)O)ccc3C)nc3ccccc3c2=O)cc1Cl | · | 0% | ·
Cc1ccc(NC(=O)C2=C(O)c3sccc3N(C)S2(=O)=O)cc1 | -3 | -4% | -5%
Cc1ccc(CNC(=O)CN2CCCC(C)C2)cc1 (stereo unspecified) | 3 | -1% | 14µM*
CC(=NC1CCCC1)c1c(C)[nH]n(-c2nc3ccccc3s2)c1=O | 5 | 14µM* | -16%
O=C(CSc1cccc2cccc(Cl)c12)NCc1cccs1 | · | -5% | 10µM*
CCOC(=O)N1C(=O)C2(CCCCC2)N(c2ccccc2Cl)C1=S | · | -7% | -15%
SMILES | IMPase inh | ALDH1A1 block | HPGD block
CC(C)CCNC(=O)c1ccc(CS(=O)(=O)Cc2ccccc2F)o1 | · | -4% | ·
COc1ccc(/C=C2\SC(=N)N(c3nccs3)C2=O)cc1OC | 8 | 7% | ?
CCCCc1ccc(-n2nc3ccc(NC(=O)c4cc5ccccc5o4)cc3n2)cc1 | -6 | · | ·
C=CCN(c1ccc(C(=O)Nc2ccc(C)c(C)c2)cc1)S(C)(=O)=O | · | 1% | -3%
Cc1ccc(NC(=O)Cn2cccc2)cc1C | -3 | -17% | ?
Cc1cccc[n+]1CC(=O)c1ccc2c(c1)OCCO2 | 16 | 10% | -9%
Cc1c(C(=O)NCc2cccs2)oc2ccccc12 | 5 | 2% | -28%
CN(C)c1cccc2c1C(=O)c1ccccc1C2=O | · | ? | -6%
Cc1cc(C)c(NC(=O)Cn2c(=O)n(CC(=O)NCCc3ccccc3)c(=O)c3ccccc32)c(C)c1 | -3 | · | ·
CN(C)S(=O)(=O)c1ccc2c(c1)nc(CCC(=O)NCC1CCCCC1)n2C | 1 | ? | -2%
Cc1nn(-c2ccccc2)c(C)c1C(=O)OCC(=O)NCc1ccco1 | -4 | 22µM* | -17%
CC(=O)c1c(C(C)=O)c(C)n(-c2ccc(C)c(NC(=O)c3ccccc3Cl)c2)c1C | 4 | 16% | 0%
O=C(c1ccc(Cl)cc1)N1CCC(O)(CSc2ccc(Cl)cc2Cl)CC1 | -6[1.84 µM] | 22µM* | -20%
CC(=O)Nc1ccc(S(=O)(=O)NCC2CCC(C(=O)N3CCCCCC3)CC2)cc1 (stereo unspecified) | 1 | 22µM* | 7.1µM*
O=C(C1CCC(CNS(=O)(=O)c2ccc(F)cc2)CC1)N1CCOCC1 (stereo unspecified) | · | 11% | ·
CCN(C(=S)Nc1cccnc1)c1ccccc1 | · | 6% | ·
Cc1ccc(OCc2nc(-c3ccc(-n4cccc4)cc3)no2)cc1C | -2 | 5% | -8%
CSc1nc(-c2ccccc2)nc(NC(=O)C(C)C)c1C(C)=O | · | 5% | ·
COc1ccccc1-c1cc(C(=O)NCc2ccco2)no1 | -5 | -14% | 20µM*
CN(C)CCCN(C(=O)CCc1ccccc1)c1nc2ccc(Cl)cc2s1 | 19 | -26% | -11%
CC1CN(C(=O)C(C)Sc2nc3ccccc3s2)CC(C)O1 (stereo unspecified) | -3 | ? | 28µM*
Cc1cccn2c(=O)c(/C=N/O)c(N3CCOCC3)nc12 | · | 5% | ·
CCOC(=O)C(C(=O)c1ccccc1)[C@H](CCc1ccccc1)NC(=O)OC (stereo partly specified) | · | -3% | -4%
O=C(CSCc1ccc(Cl)cc1)NN=C1CCCC1 | · | ? | -3%
CCCCNC(=S)N/N=C/c1ccc(OCC(=O)Nc2c(C)cc(C)cc2C)c(OC)c1 | · | -1% | -24%
SMILES | IMPase inh | ALDH1A1 block | HPGD block
O=C1CN2CCN(CC2)CC(=O)Nc2ccc(cc2)S(=O)(=O)c2ccc(cc2)NC(=O)CN2CCN(CC2)CC(=O)Nc2ccc(cc2)S(=O)(=O)c2ccc(cc2)N1 | · | 1.6µM* | -14%
CCc1c(C)nc2ncnn2c1N1CCN(S(=O)(=O)c2ccc(OC)cc2)CC1 | · | -1% | ·
O=C(CSc1nnnn1C1CCCC1)N1CCCc2ccccc21 | ? | 10µM* | -13%
CSc1nc(C)c(Oc2ccccc2)c(=O)n1C | 0 | 13% | 13µM*
COC(=O)c1cc(Br)c(=O)n(-c2ccccc2F)c1 | -14 | -9% | -8%
Cc1ccc(-n2c(C)nnc2SCC(=O)NNC(=O)c2ccco2)cc1 | · | 5% | ·
COC(=O)c1c(NC(=O)COc2ccccc2Cl)sc2c1CCC(C(C)(C)C)C2 (stereo unspecified) | -9 | · | ·
Cc1cc(C)n(C(=O)Cn2nc([N+](=O)[O-])cc2C)n1 | · | 4% | ·
COc1cccc(-c2cncnc2NC2CCNCC2)c1 | · | -7% | ·
CCc1cc(C(=O)Cc2cnn(-c3ccccc3)c2)c(O)cc1O | 0 | ? | ?
COc1ccccc1CN1CC2(CCN(C(=O)c3cc(C(F)(F)F)cc(C(F)(F)F)c3)CC2)C1 | · | 17% | -6%
COc1ccc(C(=O)NC(=S)N2CCC(C)CC2)cc1 | -8 | ? | 22µM*
C=CCn1c(=O)/c(=C/c2ccc(Cl)cc2)s/c1=C(/C#N)c1nnc2n1CCCCC2 | 5 | ? | 25µM*
Cc1noc(C)c1C(=O)N1CCN(Cc2ccccc2)CC1 | 1 | -2% | -6%
CC(NC(=S)Nc1ccc([N+](=O)[O-])cc1)c1ccncc1 (stereo unspecified) | · | 20µM* | ·
Cc1ccc(N2C(=O)CS/C2=C(\C(Cl)=C(Cl)Cl)[N+](=O)[O-])cc1 | 14 | 20µM* | -2%

Screening results from PubChem.
